# Test results published in PubChem BioAssay AID463190 (Sanford-Burnham Center for Chemical Genomics, 2010).
# In all, about 330,000 compounds went through this assay and about 7,300 (2.2%) were called active.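 How the source made its calls: active means inhibition of at least 40%; inactive means the rest.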 Only a selection was taken, and actives are over-represented in it overall.
# Assay: growth inhibition of tim10-1 ts yeast – luminescence, uHTS, primary screen (AID 463190);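 further: mutant grown at 25 °C; 0% = DMSO wells with yeast and 100% = wells holding no yeast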
# Settings: S. cerevisiae tim10-1 ts strain growth, BacTiter-Glo, 24 h; at 20 µM; hits give high values
row,SMILES,inhibition
1,O=C(CN1CCN(c2nc(-c3ccccc3)cs2)CC1)NCc1ccc2c(c1)OCO2,30.8% (inactive)
2,O=C(COC(=O)c1ccncc1)c1ccccc1,22.8% (inactive)
3,CC(=O)Nc1nc(C)c(Cc2ccccc2)c(=O)[nH]1,13.2% (inactive)
4,c1ccc(-c2cnc(CN3CCN(c4ccccc4)CC3)o2)cc1,2.4% (inactive)
5,COc1c(C(=O)N2CCCC2)ccc2ccccc12,6% (inactive)
6,Cc1ccc(S(=O)(=O)NC2CCCCCC2)cc1,21.3% (inactive)
7,O=C(CSC(=S)N1CCCCC1)c1c(F)cccc1F,9.67% (inactive)
8,COc1ccc(S(=O)(=O)Nc2ccc(O)c(Sc3nc4ccccc4s3)c2)cc1,44.6% (active)
9,O=C(Nc1c(Cl)cccc1Cl)C1CCC1,18.6% (inactive)
10,CCc1cccc(C)c1NC(=O)COC(=O)CC1CCCC1,2.51% (inactive)
11,CCOC(=O)Cn1c(O)c(N=NC(=O)CNC(=O)Cc2ccccc2)c2ccccc21,-11.5% (inactive)
12,O=C(CC1(O)C(=O)N(CN2CCOCC2)c2ccccc21)c1ccccc1 (stereo unspecified),15.9% (inactive)
13,COc1ccc2c(c1)cc1n2CCN=C1NN,43.7% (active)
14,O=C(COc1ccccc1Cl)N1N=C(c2cccs2)CC1c1ccco1 (stereo unspecified),40.8% (active)
15,O=C(O)CCCCCCCCc1cn(CN2C(=O)c3ccccc3C2=O)nn1,-13.2% (inactive)
16,COc1ccc(N2C(=O)CC(SC(C)C)C2=O)cc1 (stereo unspecified),-8.61% (inactive)
17,CN(Cc1ccccc1)CC(O)COc1ccc(CNCc2cc3ccccc3s2)cc1 (stereo unspecified),-10.1% (inactive)
18,Cc1cc(C)n(C(=O)CCNC(=O)c2ccccc2Cl)n1,-10.3% (inactive)
19,O=C(Nc1cccc(O)c1)c1ccc(C(=O)c2ccccc2)o1,6.57% (inactive)
20,O=[N+]([O-])c1ccc(C=Nc2ccc(Cl)cc2Cl)s1,77.7% (active)
21,Cc1ccsc1C(=O)NCCc1ccco1,-19% (inactive)
22,CC(=O)Oc1ccc2c(=O)oc(-c3ccc([N+](=O)[O-])cc3)nc2c1,22.6% (inactive)
23,COc1ccc(NC(=O)NCCN2CCN(c3ccc(C)cc3)CC2)c(Cl)c1,-2.17% (inactive)
24,O=[N+]([O-])c1ccc2c(c1)Nc1nc3ccccc3nc1N2,60.5% (active)

row,SMILES,inhibition
1,Cc1ccc(C(=O)NCC(=O)OCC(=O)Nc2cccc(S(=O)(=O)N3CCCC3)c2)cc1C,-7% (inactive)
2,Cc1oc(CC(C)C)c(CN2CCCC2)c1C(=O)O,3.08% (inactive)
3,Cc1cccc(NC(=O)c2sc3nc(N4CCOCC4)c4c(c3c2N)CCCC4)c1,32% (inactive)
4,CCOC(=O)c1c(-c2ccccc2)oc2cc(Br)c(O)cc12,48.2% (active)
5,Brc1ccc(-c2noc(-c3ccccc3)n2)o1,11.2% (inactive)
6,O=C(COc1ccc(Cl)cc1)NC(=S)Nc1ccccc1N1CCOCC1,4.3% (inactive)
7,O=C(Nc1ccc2c(c1)OCO2)C1CC1(Cl)Cl (stereo unspecified),-5.38% (inactive)
8,CCc1ccc(OCC(=O)NCC(c2ccc(Cl)cc2)N2CCCCC2)cc1 (stereo unspecified),34.1% (inactive)
9,COc1ccccc1-n1c(=S)[nH]c2c(sc(=S)n2-c2ccc(C)cc2C)c1=O,8.48% (inactive)
10,Cc1ccc(N2C(=O)C(Cc3ccccc3)NC2=S)cc1 (stereo unspecified),44.1% (active)
11,CCOc1ccc(NC(=O)[C@H](C)NC(=O)C2CC(=O)N(c3ccc(OC)cc3)C2)cc1 (stereo partly specified),-6.36% (inactive)
12,Cc1ccc(S(=O)(=O)N2CCC(C(=O)NCCC3=CCCCC3)CC2)cc1C,-3% (inactive)
13,Cc1ccc(C(=O)/C=C/c2c(C)nn(-c3ccccc3)c2Cl)cc1,42.7% (active)
14,CCOc1ccc(C(C)C)cc1S(=O)(=O)n1nc(C)cc1C,36.6% (inactive)
15,CCOC(=O)C1=C(C)N=c2s/c(=C\C(=O)OC)c(=O)n2C1c1ccc(OC)cc1 (stereo unspecified),42.2% (active)
16,CCn1c(Cc2ccccc2)nnc1SCc1nc2ccccc2c(=O)[nH]1,8.33% (inactive)
17,CCOc1cccc(-c2nnc(SCC(=O)NC3CC3)n2C)c1,6.04% (inactive)
18,COC(=O)C1CCN(C(=O)c2ccc3oc(Cc4ccc(Cl)cc4)nc3c2)CC1,14.5% (inactive)
19,S=C(Nc1cccc(Cl)c1)Nc1ccc2c(c1)OCCO2,32.9% (inactive)
20,Cc1ccc2c(c1)c1ncnc(N3CCc4ccccc4C3)c1n2C,44% (active)
21,CC(C)CNC(=S)Nc1ccc(F)cc1,0.34% (inactive)
22,CCC(=O)Nc1nnc(S(=O)(=O)N(CC(C)C)c2ccccc2)s1,-0.846% (inactive)
23,Cc1ccc(/C=C/C(=O)O)cc1S(=O)(=O)N1CCC(Cc2ccccc2)CC1,-0.486% (inactive)
24,O=C(CSc1nccn1-c1cccc(F)c1)NC1CCCC1,-5.65% (inactive)

row,SMILES,inhibition
1,Cc1cc(N)n2nc(-c3ccc(C(C)(C)C)cc3)cc2n1,57% (active)
2,COc1ccc(C2=NO[C@@H]3C(=O)N(Cc4ccccc4)C(=O)[C@H]23)cc1OC,14.3% (inactive)
3,COc1ccc(C(=O)COC(=O)c2ccc([N+](=O)[O-])s2)cc1OC,57.9% (active)
4,COc1ccc(N2CCN(Cc3ccc(Br)s3)CC2)cc1,19.9% (inactive)
5,O=[N+]([O-])c1cccc(/C=N/Nc2ncc(Br)cn2)c1,-23.5% (inactive)
6,CN(C)N1C(N)=C(C#N)C(c2ccc(Br)cc2)C2=C1CCCC2=O (stereo unspecified),43.6% (active)
7,COc1cccc(CNCc2ccc3c(c2)OCO3)c1,-13% (inactive)
8,Cc1ccc(C(=O)COC(=O)CCN2C(=O)C3C4CC(C(Br)C4Br)C3C2=O)cc1 (stereo unspecified),7.92% (inactive)
9,O=C(/C=C/c1ccc(N2CCOCC2)cc1)c1ccccc1,36.1% (inactive)
10,O=C(CC1CCCCC1)NCc1ccccc1,11.1% (inactive)
11,Cc1ccc(CNC(=O)Cc2cn(C)c3ccccc23)cc1,27.3% (inactive)
12,COc1ccc(S(=O)(=O)NCCCc2ccccc2)cc1,19.3% (inactive)
13,COCCn1nnnc1CN1CCC(NC(=O)Nc2cccc(OC)c2)CC1,-0.459% (inactive)
14,O=C(CSc1ccc(-c2ccc(Br)cc2)nn1)NCC1CCCO1 (stereo unspecified),17.5% (inactive)
15,CCOC(=O)C1=C(CSc2nccn2C)NC(=O)NC1c1ccc(OC)cc1 (stereo unspecified),15.6% (inactive)
16,Cc1ccccc1OCC(=O)Nc1ccc2c(c1)ncn2C,5.78% (inactive)
17,COc1ccc2nc(Nc3nc4cc5c(cc4s3)OCCO5)sc2c1,47.7% (active)
18,CCOc1ccc(OCC)c(-c2c(=O)n(OCc3ccc(Cl)cc3)c3ccccc3[n+]2[O-])c1,26.2% (inactive)
19,COc1ccccc1N1CC(C(=O)Nc2ccc(S(=O)(=O)N3CCOCC3)cc2)CC1=O (stereo unspecified),4.85% (inactive)
20,CCOc1ccc(S(=O)(=O)Nc2nc3cc(OC)ccc3s2)cc1,-15.2% (inactive)
21,CS(=O)(=O)N(CC(=O)Nc1ccc(Cl)c(Cl)c1)C1CCCCC1,35.1% (inactive)
22,C=CCn1c(COc2ccc(F)cc2)nnc1SCC(=O)Nc1cccc(S(N)(=O)=O)c1,-3.82% (inactive)
23,O=C(CCNC(=O)c1ccc(Br)cc1)NCCCc1ccccc1,7.38% (inactive)
24,COc1cccc(NS(=O)(=O)c2ccc3[nH]cc(C(=O)NCCCOC(C)C)c(=O)c3c2)c1,19.3% (inactive)

row,SMILES,inhibition
1,CN1C/C(=C/c2cccs2)C(=O)/C(=C\c2cccs2)C1,19.2% (inactive)
2,O=C(c1cc(COc2cccc(C(F)(F)F)c2)on1)N1CCSCC1,26.2% (inactive)
3,CC(=O)Nc1ccc(C(=O)NNC(=O)CCCCC(=O)NNC(=O)c2ccc(NC(C)=O)cc2)cc1,10.6% (inactive)
4,CC(C)c1ccc(S(=O)(=O)NC2CCCC2)cc1,19% (inactive)
5,CCCCC(=O)Nc1nc(C)c(-c2csc(Nc3ccc(Cl)cc3)n2)s1,42.5% (active)
6,Brc1ccc(-c2nnc(-c3ccccc3)o2)o1,-6.79% (inactive)
7,Cc1cccc(OCCNC(=S)NC(=O)c2cccnc2)c1,45.9% (active)
8,O=C(/C=C/c1ccccc1)c1ccccc1O,48.7% (active)
9,C=CCn1c(SCc2c(C)noc2C)nc2sc3c(c2c1=O)CCC(C)C3 (stereo unspecified),-4.33% (inactive)
10,CCOC(=O)c1c(C)oc2cc(Br)c(OCC(N)=O)cc12,1.54% (inactive)
11,Fc1ccccc1/C=N/n1c(-c2cccnc2)n[nH]c1=S,-14.4% (inactive)
12,NC(=O)c1ccsc1NC(=O)c1ccco1,-3.6% (inactive)
13,OCCC1CN(Cc2ccccc2-c2ccco2)CCN1Cc1ccsc1 (stereo unspecified),17.5% (inactive)
14,COc1ccccc1OCCNCC(O)COc1cccc2[nH]c3ccccc3c12 (stereo unspecified),22.3% (inactive)
15,CCC(=O)c1ccc(OCC(=O)N(CC)CC2COc3ccccc3O2)cc1 (stereo unspecified),18.9% (inactive)
16,Cc1ccc(OCC(=O)Nn2cnc3ccccc32)cc1,1.81% (inactive)
17,CC(=NNC(=O)c1ccc2nc[nH]c2c1)c1ccc(Br)cc1,9.94% (inactive)
18,Cc1nn(CC(=O)NCCc2ccccc2)c(=O)c2cc3occc3n12,-16.4% (inactive)
19,O=C(NCc1ccco1)c1nc2ncccn2n1,1.9% (inactive)
20,O=S(=O)(NC1CCCCC1N1CCN(c2ccccc2F)CC1)c1ccccc1 (stereo unspecified),21.7% (inactive)
21,Cc1oc2c(c1C(=O)N1CCOCC1)C(=O)c1ccccc1C2=O,58.7% (active)
22,O=C(NCc1ccncc1)c1ccc(NS(=O)(=O)c2cccc([N+](=O)[O-])c2)cc1,-9.55% (inactive)
23,COc1ccc(OC)c(C(O)c2nc3ccccc3n2C)c1 (stereo unspecified),12% (inactive)
24,O=C(O/N=C(/c1ccccc1)c1ccncc1)c1ccccc1[N+](=O)[O-],41.3% (active)
